The panel holds about 83,000 compounds, 20% with a hit somewhere; the sample as a whole holds those more often.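 Percent growth is the endpoint: 0 to 100 indicates growth inhibition (40 means 60% inhibition), 0 means no net growth, and negative values indicate cell death.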 Unmarked numbers belong to inactive results. Calls of active or inactive are those of the source. How the source made its calls: active means growth percent below 10; inactive means the rest.
Test system: NCI-H23 lung
Assay: NCI-60 one-dose screen, 48 h (100 = growth as untreated, 0 = no growth, -100 = all killed)
Details: 10 µM unless noted

Compound	growth
CC(=O)NNC(=O)c1sc(NC(C)=O)nc1C	98.2%
Nc1ccc(S(=O)(=O)c2ccc(NO)cc2)cc1	100%
Cc1c(Cc2ccccc2)c(=O)oc2c(C)c(OCC(=O)n3nc(C#N)cc3N)ccc12	96.5%
NC(=O)CC(NC(=O)COc1ccc(Cl)cc1Cl)C(=O)O (stereo not given)	101%
CCCCCCCCC1OC1CCCCCCCC(=O)O (stereo not given)	100%
CC(=O)/C(=C/c1ccc(-c2ccccc2)cc1)C(=O)c1ccccc1	91.6%
COc1ccc(-c2nc(Nc3nc4ccccc4[nH]3)nc(N)c2C#N)cc1	100%
CCC(CCCN1C(=O)c2ccccc2C1=O)Nc1cc(OC)cc2cccnc12 (stereo not given)	97.6%
CC(=O)OC1/C=C\CC/C=C\C1 (stereo not given)	121%
CCc1ccc(C(=Nc2ccc(N(C)C(=O)CN3CCN(C)CC3)cc2)c2c(O)[nH]c3ccc(C(=O)OC)cc23)cc1	-60.5% (active)
c1ccc2[nH]c(-c3ccc(OCCCCCOc4ccc(-c5nc6ccccc6[nH]5)cc4)cc3)nc2c1	40.9%
Oc1ccc(CN(Cc2ccc(C(F)(F)F)cc2)Cc2ccc(O)c3ncccc23)c2cccnc12	17.4%
COc1ccc2nc3cc(Cl)ccc3c(NCCCNC(C)=O)c2c1	37%
O=C(N/N=C\c1ccc(Cl)cc1)C(=O)N/N=C\c1ccc(Cl)cc1	102%
Cc1nc2c(nnn2-c2ccccc2)c2nc(-c3ccccc3)oc(=O)c12	109%
COC(=O)c1ccc2[nH]c(O)c(C(=Nc3ccc(N(C)C(=O)CN4CCN(C)CC4)cc3)c3ccc(N)cc3)c2c1	70%
Cc1nc(N)sc1C(=O)NCCO	106%
CC(=O)Nc1nc(C)c(C(=O)N/N=C/N2CCOCC2)s1	106%
O=C(O)CC1Cc2ccccc2C1C(=O)O (stereo not given)	93.5%
Cc1ccc2c(c1)C(=O)CCS2	100%

Compound	growth
CCC(C)(C)c1ccc(OCCCCCCN2CCNCC2)cc1	60%
c1ccc(Nc2ccccn2)cc1	103%
Brc1ccc(-c2nc3ccccc3s2)cc1	92.4%
O=C1/C(=N\c2cc(=O)[nH]n2S(=O)(=O)c2ccccc2)Nc2ccccc21	107%
CCCC(C)c1cc(Cc2cc(Cl)cc(Cl)c2O)c(O)c(Cc2cc(Cl)cc(Cl)c2O)c1 (stereo not given)	-6.96% (active)
c1ccc(Nc2ncc3c(n2)-c2cccn2CC3)cc1	98.7%
CC1=C(C)C(=O)C(C(C)C2=C(C)C(=O)C(C)=C(C)C2=O)=C(C)C1=O	84.6%
C=CCSc1nnc(COc2ccc3c(C)c(Cc4ccccc4)c(=O)oc3c2C)o1	102%
CCOc1nc(-c2ccccc2)cc2c(O)c(C(=O)N/N=C/c3ccccc3O)[nH]c(=O)c12	62.7%
CC(=O)Nc1nc(C)c(C(=O)NNC(=O)Nc2ccccc2)s1	102%
c1cc[c]([Bi]([c]2ccccc2)[c]2ccccc2)cc1	93.9%
COc1cc(NC(=O)CSc2nc3ccc(Cl)cc3c(=O)n2-c2ccc(F)cc2)cc(OC)c1OC	85.2%
CC(=O)Nc1nc(C)c(C(=O)NN)s1	103%
COC(=O)C(C)[C@H]1CC[C@@H]2[C@]1(C)CC=C1[C@]23C=C[C@]2(C[C@@H](OC(C)=O)CC[C@]12C)C(C(=O)OC)C3C(=O)OC (stereo not given in full)	92.3%
Cc1nc2c(nnn2-c2ccccc2)c2nc(-c3ccc(Cl)cc3)oc(=O)c12	116%
CCCCCCCCC/C(=N\NC(=O)c1ccncc1)c1ccc(O)c(O)c1O	21.8%
CNCCCNCCCCNCCCN1C(=O)c2ccc3c4c(ccc(c24)C1=O)C(=O)N(CCCNCc1ccccc1OC)C3=O	24.9%
Cc1nc(NC(=S)Nc2ccc(F)cc2)sc1C(=O)NNC(=S)Nc1ccc(F)cc1	38%
CCOc1ccc(/C=N/NC(=O)c2cccc3ccccc23)cc1OCC	92.3%
O=C(/C=C/c1ccc(Br)cc1)c1ccccc1	97.9%

Test system: NCI-H226 lung
Assay: as above
Details: 10 µM unless noted

Compound	growth
CC(=O)NNC(=O)c1sc(NC(C)=O)nc1C	93.1%
Nc1ccc(S(=O)(=O)c2ccc(NO)cc2)cc1	118%
Cc1c(Cc2ccccc2)c(=O)oc2c(C)c(OCC(=O)n3nc(C#N)cc3N)ccc12	96.2%
NC(=O)CC(NC(=O)COc1ccc(Cl)cc1Cl)C(=O)O (stereo not given)	102%
CCCCCCCCC1OC1CCCCCCCC(=O)O (stereo not given)	92%
CC(=O)/C(=C/c1ccc(-c2ccccc2)cc1)C(=O)c1ccccc1	83.1%
COc1ccc(-c2nc(Nc3nc4ccccc4[nH]3)nc(N)c2C#N)cc1	85.4%
CCC(CCCN1C(=O)c2ccccc2C1=O)Nc1cc(OC)cc2cccnc12 (stereo not given)	107%
CC(=O)OC1/C=C\CC/C=C\C1 (stereo not given)	102%
CCc1ccc(C(=Nc2ccc(N(C)C(=O)CN3CCN(C)CC3)cc2)c2c(O)[nH]c3ccc(C(=O)OC)cc23)cc1	-26.2% (active)
c1ccc2[nH]c(-c3ccc(OCCCCCOc4ccc(-c5nc6ccccc6[nH]5)cc4)cc3)nc2c1	103%
Oc1ccc(CN(Cc2ccc(C(F)(F)F)cc2)Cc2ccc(O)c3ncccc23)c2cccnc12	18.3%
COc1ccc2nc3cc(Cl)ccc3c(NCCCNC(C)=O)c2c1	34.1%
O=C(N/N=C\c1ccc(Cl)cc1)C(=O)N/N=C\c1ccc(Cl)cc1	110%
Cc1nc2c(nnn2-c2ccccc2)c2nc(-c3ccccc3)oc(=O)c12	99.8%
COC(=O)c1ccc2[nH]c(O)c(C(=Nc3ccc(N(C)C(=O)CN4CCN(C)CC4)cc3)c3ccc(N)cc3)c2c1	56.5%
Cc1nc(N)sc1C(=O)NCCO	97.2%
CC(=O)Nc1nc(C)c(C(=O)N/N=C/N2CCOCC2)s1	99.8%
O=C(O)CC1Cc2ccccc2C1C(=O)O (stereo not given)	102%
Cc1ccc2c(c1)C(=O)CCS2	101%

Compound	growth
CCC(C)(C)c1ccc(OCCCCCCN2CCNCC2)cc1	92.7%
c1ccc(Nc2ccccn2)cc1	130%
Brc1ccc(-c2nc3ccccc3s2)cc1	75.8%
O=C1/C(=N\c2cc(=O)[nH]n2S(=O)(=O)c2ccccc2)Nc2ccccc21	92.4%
CCCC(C)c1cc(Cc2cc(Cl)cc(Cl)c2O)c(O)c(Cc2cc(Cl)cc(Cl)c2O)c1 (stereo not given)	-4.21% (active)
c1ccc(Nc2ncc3c(n2)-c2cccn2CC3)cc1	59.2%
CC1=C(C)C(=O)C(C(C)C2=C(C)C(=O)C(C)=C(C)C2=O)=C(C)C1=O	124%
C=CCSc1nnc(COc2ccc3c(C)c(Cc4ccccc4)c(=O)oc3c2C)o1	95%
CCOc1nc(-c2ccccc2)cc2c(O)c(C(=O)N/N=C/c3ccccc3O)[nH]c(=O)c12	106%
CC(=O)Nc1nc(C)c(C(=O)NNC(=O)Nc2ccccc2)s1	7.19% (active)
c1cc[c]([Bi]([c]2ccccc2)[c]2ccccc2)cc1	95.8%
COc1cc(NC(=O)CSc2nc3ccc(Cl)cc3c(=O)n2-c2ccc(F)cc2)cc(OC)c1OC	83.2%
CC(=O)Nc1nc(C)c(C(=O)NN)s1	92.1%
COC(=O)C(C)[C@H]1CC[C@@H]2[C@]1(C)CC=C1[C@]23C=C[C@]2(C[C@@H](OC(C)=O)CC[C@]12C)C(C(=O)OC)C3C(=O)OC (stereo not given in full)	89.8%
Cc1nc2c(nnn2-c2ccccc2)c2nc(-c3ccc(Cl)cc3)oc(=O)c12	92.8%
CCCCCCCCC/C(=N\NC(=O)c1ccncc1)c1ccc(O)c(O)c1O	34.4%
CNCCCNCCCCNCCCN1C(=O)c2ccc3c4c(ccc(c24)C1=O)C(=O)N(CCCNCc1ccccc1OC)C3=O	35.7%
Cc1nc(NC(=S)Nc2ccc(F)cc2)sc1C(=O)NNC(=S)Nc1ccc(F)cc1	60.7%
CCOc1ccc(/C=N/NC(=O)c2cccc3ccccc23)cc1OCC	96.7%
O=C(/C=C/c1ccc(Br)cc1)c1ccccc1	90.8%
